Results: PubChem BioAssay AID1851 (National Center for Advancing Translational Sciences (NCATS), 2009)
The whole screen tested about 16,000 compounds, of which about 4,000 (25%) were called active. Another 26% or so got no clear call; they are omitted. Not all results are given here. Values without a mark were called inactive. Calls come from the whole dose curve; as a rule, active = well fitted curve in the direction sought with a large enough effect; inconclusive = small, poorly fitted or top-dose-only effect, or effect the other way; inactive = no such curve, though single readings can be large or run the other way.

target: Cytochrome P450 2C9 (Homo sapiens) (UniProt P11712); assay: Cytochrome panel assay with activity outcomes; conditions: recombinant CYP, pro-luciferin dealkylation, luminescence, p450-cyp2c9; series mostly up to 57.1 µM
% is set by controls: 0 for no effect and ±100 for the full control effect.

Cytochrome P450 2C9 (Homo sapiens), sequence (P11712 whole entry, looked up): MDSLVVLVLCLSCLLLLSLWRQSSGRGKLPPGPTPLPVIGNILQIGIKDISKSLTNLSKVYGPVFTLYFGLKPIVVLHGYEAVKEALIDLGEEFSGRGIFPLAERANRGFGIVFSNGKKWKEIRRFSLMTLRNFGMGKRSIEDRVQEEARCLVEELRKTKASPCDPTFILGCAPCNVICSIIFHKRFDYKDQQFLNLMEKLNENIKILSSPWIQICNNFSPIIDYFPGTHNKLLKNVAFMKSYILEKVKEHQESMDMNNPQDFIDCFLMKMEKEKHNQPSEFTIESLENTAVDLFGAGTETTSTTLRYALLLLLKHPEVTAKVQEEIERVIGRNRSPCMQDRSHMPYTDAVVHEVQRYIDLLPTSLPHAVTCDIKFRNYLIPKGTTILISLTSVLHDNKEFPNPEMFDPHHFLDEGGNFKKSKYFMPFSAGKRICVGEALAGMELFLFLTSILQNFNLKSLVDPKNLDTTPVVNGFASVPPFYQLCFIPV

SMILES	AC50	activity, negative = inhibition
Clc1ccc(CSC2=NCCN2)cc1Cl	–	9.47% [at 11.4 µM]
CCCCC(C=O)NC(=O)C(CC(C)C)NC(=O)OCc1ccccc1 (stereo not given)	inactive	–
Cc1cccc(-c2noc(-c3cc4ccccc4oc3=O)n2)c1	inactive	–
CC(=O)Nc1c2c3c(cccc3n(C)c1=O)C(=O)c1ccccc1-2	15.8 µM (active)	–
CN1[C@@H]2CC[C@H]1CC(OC(c1ccccc1)c1ccccc1)C2 (stereo not given in full)	inactive	–
OCCN1CCN(CC/C=C2\c3ccccc3Sc3ccc(C(F)(F)F)cc32)CC1	inactive	–
Cc1noc(C)c1-c1nccc(Nc2ccc(F)cc2)n1	–	25.8% [at 2.29 µM]
CO[C@@H]1COC(=O)[C@H]2CCCN2C(=O)[C@@H](C)COC(=O)C/C=C\[C@H]1C	–	14.2% [at 11.4 µM]
Cc1cccc(NC(=O)N(Cc2nc3ccccc3c(=O)[nH]2)C2CCCC2)c1	5.62 µM (active)	–
CC(C)NNC(=O)c1ccncc1	inactive	–
Cc1ccc(NNS(=O)(=O)c2ccc(C)cc2)cc1	8.91 µM (active)	–
CO[C@]1(NC(=O)CSCC#N)C(=O)N2C(C(=O)O)=C(CSc3nnnn3C)CS[C@H]21	inactive	–
CCCCC#Cc1ccccc1CC(=O)Nc1ccccc1	2.51 µM (active)	–
C=CCN=C1CC(C)(C)CC(=O)/C1=C(/O)CCC(=O)OC	inactive	–
C[N+]1(C)CCC(=C(c2ccccc2)c2ccccc2)CC1	–	8.49% [at 25.6 µM]
COc1ccc2[nH]c(-c3ccccc3)c(CCNC(C)=O)c2c1	15.8 µM (active)	–
CCOc1ccc(-n2c(SCC(=O)Nc3ccc(OC)cc3OC)nc3c(c2=O)SCC3)cc1	4.47 µM (active)	–
Cn1c(-c2sccc2OCc2ccccc2)n[nH]c1=S	11.2 µM (active)	–
Cc1cc(-c2ccc(Cl)cc2)oc(=O)c1NC(=O)c1ccccc1	inactive	–
CC(CO)Nc1nc(SCc2ccccc2)nc2sc3c(c12)CCC3 (stereo not given)	4.47 µM (active)	–
CNc1nc(-c2ccccc2OC)nc2ccccc12	–	7.89% [at 2.29 µM]
Cc1nnc(SCC2=C(C(=O)O)N3C(=O)[C@@H](NC(=O)Cn4cnnn4)[C@@H]3SC2)s1	inactive	–
CN(C)Cc1ccc(C(C)(C)C)cc1-c1cc(C(C)(C)C)ccc1CN(C)C	–	4.33% [at 11.4 µM]
CN1/C(=C\C(=O)COC(=O)Cn2nnc(-c3ccccc3)n2)C(C)(C)c2ccccc21	3.98 µM (active)	–

SMILES	AC50	activity, negative = inhibition
Oc1ccc2ccccc2c1C=NCc1c(O)ccc2ccccc12	–	-2.74% [at 11.4 µM]
Cc1ncc(CSC(=N)N)n1Cc1ccccc1	–	-16.1% [at 11.4 µM]
N[C@H](C(=O)O)[C@H](O)C(=O)O	inactive	–
COCC(=O)N/N=C/c1ccc(Sc2nc3ccccc3s2)o1	inactive	–
CCCCCC1=C2CNC(CCC)(C(=O)OC)C=C2C(C)C1=O (stereo not given)	10 µM (active)	–
CCOC(=O)C1C(=O)NC(C)C1c1ccccc1 (stereo not given)	inactive	–
O=C(Nc1nc(-c2ccccc2)cs1)c1cccc([N+](=O)[O-])c1	7.08 µM (active)	–
O=C1N(c2ccccc2)c2ccccc2C1(Cc1ccncc1)Cc1ccncc1	7.94 µM (active)	–
CCOc1cc(NC(=S)Nc2cccc(C)c2)c(OCC)cc1NC(=O)CC(C)C	inactive	–
O=C(NNS(=O)(=O)c1ccccc1)c1cccnc1	–	2.91% [at 11.4 µM]
O=C1/C(=C/c2ccccc2)[C@@H](NC2CCCCC2)c2ccccc21	3.98 µM (active)	–
CC(=O)c1cc2c(cc1NC(=O)CCCC(=O)O)OCO2	inactive	–
O/N=C/c1cc(Cl)ccc1OCc1cccc2ccccc12	7.08 µM (active)	–
CCCCCCCCCCCCCCC[C@@H](O)[C@@H](N)CO	inactive	–
FC(F)(F)c1ccc(N2CCOCC2)c(Nc2nc3ccccc3n3cnnc23)c1	15.8 µM (active)	–
Cc1nc(Sc2ccccc2)c(C#N)cc1-c1ccccc1	5.01 µM (active)	–
CC(=O)N1CCC[C@@]2(CCN(Cc3nccs3)C2)C1	inactive	–
CCn1cc(C(=O)O)c(=O)c2cc(F)c(N3CCN[C@@H](C)C3)c(F)c21	inactive	–
CC(C)C(=O)N/N=C/c1ccc(OCc2ccccc2)cc1	inactive	–
O=C(NNC(=S)NCc1ccco1)c1ccc(Cl)s1	4.47 µM (active)	–
NC(N)=NC(N)=Nc1ccccc1 (tested in a mixture with another compound)	–	-12.4% [at 11.4 µM]
CCCc1cc(=O)[nH]c(=S)[nH]1	inactive	–
COc1ccc2nc(N3C(=O)CC(Cc4ccc(Cl)cc4)C3=O)sc2c1 (stereo not given)	12.6 µM (active)	–
CS(=O)(=O)N1CCC[C@@]2(CCN(c3ncccn3)C2)C1	inactive	–

SMILES	AC50	activity, negative = inhibition
CN(C)CCn1c(=O)n(Cc2ccco2)c(=O)c2c3c(sc21)CCCCC3	14.1 µM (active)	–
N[C@@H](Cc1cccc([N+](=O)[O-])c1)C(=O)O	–	16.8% [at 11.4 µM]
CN[C@@H]1[C@H](O[C@H]2[C@@H](O[C@@H]3[C@@H](O)[C@@H](O)[C@@H](N=C(N)N)[C@@H](O)[C@@H]3N=C(N)N)O[C@@H](C)[C@]2(O)CO)O[C@H](CO)[C@@H](O)[C@@H]1O	inactive	–
COc1cc(C(=O)N2CCC(NC(=O)C(Cc3ccc(C(C)C)cc3)NC(C)=O)CC2)cc(OC)c1OC (stereo not given)	inactive	–
CC1=NN(c2ccc(S(=O)(=O)O)cc2)C(=O)/C1=C\c1ccc(Cl)cc1	–	-2.05% [at 11.4 µM]
C=CCOC(=O)C1=C(C)NC(SCC(=O)OCC)=C(C#N)C1c1ccc(C)cc1 (stereo not given)	7.94 µM (active)	–
C/C(=N/S(=O)(=O)c1ccc(Cl)c(Cl)c1)OCC(C)(C)C	–	6.28% [at 11.4 µM]
CN(C)CC(CN(C)C)c1ccccn1	–	-2.56% [at 11.4 µM]
CC(C)NC(=O)N1CC[C@@]2(CCCN(C(=O)c3csnn3)C2)C1	inactive	–
c1ccn(-c2ccc(N3CCOCC3)cc2)c1	inactive	–
Cc1ccc(NC(=O)c2ccccc2C(=O)O)cc1C	–	-16.6% [at 11.4 µM]
O=C(NCC1COc2ccccc2O1)C1C2C=CC3(CN(Cc4cccs4)C(=O)C13)O2 (stereo not given)	31.6 µM (active)	–
Cc1cc(C)c2cc(C#N)c(NCCOC(=O)c3ccccc3C)nc2c1	2.51 µM (active)	–
CCOC(=O)c1c(-c2ccccc2)nc2c(C)cccn12	11.2 µM (active)	–
O=S(=O)(c1cnccc1N1CCN(/N=C/c2ccccc2)CC1)N1CCCCC1	17.8 µM (active)	–
O=C1NCCc2c1[nH]c1ccccc21	inactive	–
O=C1N=C2SCCN2/C1=C\c1c(Cl)cccc1Cl	15.8 µM (active)	–
CN(C)CCO[C@](C)(c1ccccc1)c1ccccn1	inactive	–
Cc1cccc(C(=O)NCN2CCN(c3ccccc3C#N)CC2)c1	inactive	–
CC(Cc1ccccc1)N/C=C1\CC(=O)NC1=O (stereo not given)	inactive	–
Cc1ccc(SCC(=O)NNC(=O)C2CCCCC2)cc1	inactive	–
Cc1noc(C)c1C(=O)N1CCC2(CC1)CN(c1ncccn1)C2	inactive	–
CC(C)(C)NC(=O)CSc1nnc(Cc2ccc3c(c2)OCO3)n1C1CCCCC1	inactive	–
COc1cccc(-c2nccc(NCc3cnc(C)cn3)n2)c1	–	-10.6% [at 2.29 µM]

SMILES	AC50	activity, negative = inhibition
C=C[C@H](N)CCC(=O)O	inactive	–
CCc1ccc(C(CC(=O)c2ccc(Cl)cc2)C(=O)O)cc1 (stereo not given)	10 µM (active)	–
CCc1ccc(N2CC(C(=O)NC3=NCCS3)CC2=O)cc1 (stereo not given)	12.6 µM (active)	–
CN[C@@H](c1ccncc1)[C@@H](NC)c1ccncc1	–	-8.04% [at 11.4 µM]
O=C1c2ccccc2C(=O)N1CC(=O)N1c2ccccc2CCc2ccccc21	3.55 µM (active)	–
Cc1ncc(COP(=O)(O)O)c(C)c1O	–	5.34% [at 11.4 µM]
CCOC(=O)c1c(C)n(C)c2ccc(OC)c(NC(=O)CN3CCCCC3)c12	inactive	–
O=C(O)c1cccc(N2CCCC2=O)c1	12.6 µM (active)	–
Cc1cnc(CNc2ncnc3ccc(-c4ccccc4C(F)(F)F)cc23)cn1	–	-21.8% [at 2.29 µM]
COc1ccccc1-c1cc(NCc2cccc(C)c2)ncn1	–	0.571% [at 2.29 µM]
c1ccc(CCSc2nccn2-c2ccccc2)cc1	15.8 µM (active)	–
C[C@@]12CCC(=O)C=C1CC[C@H]1[C@H]3CC[C@](O)(C(=O)CO)[C@]3(C)CC(=O)[C@@H]12	inactive	–
COc1cc(C(=O)NCCC(=O)NCc2ccc3c(c2)OCO3)cc(OC)c1OC	inactive	–
CC[N+](CC)(CC)CC[C@](O)(c1ccccc1)C1CCCCC1	inactive	–
N#CC(c1ccccn1)(c1ncc(C(F)(F)F)cc1Cl)N1CCOCC1 (stereo not given)	inactive	–
N#Cc1cccc(-c2nccc(NCc3cccs3)n2)c1	–	5.43% [at 2.29 µM]
Cn1c(=O)c2[nH]c(CCC(=O)O)nc2n(C)c1=O	–	24.4% [at 11.4 µM]
Cc1cccn2c(=O)c(C=NCc3ccco3)c(Nc3ccc(SC(F)F)cc3)nc12	inactive	–
CN(C)CCNc1ccccn1	–	3.16% [at 11.4 µM]
CSc1ccc2c(c1)N(CC[C@H]1CCCCN1C)c1ccccc1S2	inactive	–
N#CCCn1c(=O)c(-c2ccc(F)cc2)nc2cnc(OCc3ccccc3)nc21	inactive	–
Cc1nn(Cc2c(F)c(F)c(F)c(F)c2F)c(C)c1NC(=O)c1cccc(COc2ccc(Cl)cc2)c1	2.82 µM (active)	–
CN1C[C@H](c2ccccc2)C(O)([C@]2(c3ccccc3)CN(C)C[C@@H](c3ccccc3)C2=O)[C@H](c2ccccc2)C1 (stereo not given in full)	–	5.9% [at 11.4 µM]
